Measurements reported in PubChem BioAssay (NCATS).
Results filed as inconclusive are left out. Where a call stands in place of a potency, no number is given. Active and inactive are the calls of the source. The call rests on the fitted dose curve; in most records, active means well fitted curve in the direction sought with a large enough effect; inconclusive means small, poorly fitted or top-dose-only effect, or another doubt; inactive means no such curve, though single readings can be large; an effect the other way counts as inactive or inconclusive.

Experiments:
[1] = qHTS of Trypanosoma Brucei Inhibitors: LOPAC Validation (AID 624147); conditions: purified enzyme assay, luminescence, 45 min; series mostly up to 57.5 µM
How it was run: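 Screened from lowest to highest concentration, compounds were pinned into TbPYK/substrate mixtures, and ADP (130 uM final) was added. Plates sat at room temperature for 45 min prior to Kinase-Glo Plus detection by luminescence.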

[2] = biological target: Glucagon-like peptide 1 receptor (Homo sapiens) (UniProt P43220); assay: qHTS of GLP-1 Receptor Agonists: LOPAC Validation (AID 624148); conditions: GLP-1R agonist cell assay; series mostly up to 46.1 µM;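 further: higher luminescence signal means agonism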
Sequence of Glucagon-like peptide 1 receptor (Homo sapiens) (P43220 whole entry, looked up): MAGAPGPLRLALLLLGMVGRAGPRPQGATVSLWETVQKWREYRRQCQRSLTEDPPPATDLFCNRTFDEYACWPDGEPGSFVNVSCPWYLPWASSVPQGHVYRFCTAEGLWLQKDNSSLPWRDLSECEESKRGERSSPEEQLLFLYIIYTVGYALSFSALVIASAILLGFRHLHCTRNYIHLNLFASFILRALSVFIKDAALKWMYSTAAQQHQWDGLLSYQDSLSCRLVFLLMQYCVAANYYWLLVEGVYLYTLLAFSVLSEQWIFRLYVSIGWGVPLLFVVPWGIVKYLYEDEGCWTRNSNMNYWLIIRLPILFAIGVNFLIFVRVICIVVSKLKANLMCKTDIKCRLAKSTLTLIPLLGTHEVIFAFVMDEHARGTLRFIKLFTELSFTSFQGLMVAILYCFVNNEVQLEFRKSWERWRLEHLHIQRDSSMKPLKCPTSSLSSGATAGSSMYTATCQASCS
How it was run: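 HEK293 cells stably co-expressing a cAMP-responsive luciferase reporter and a hypersensitive GLP-1R were plated 12 h at 37 °C and exposed to compounds for 4-6 hr at 37 °C, 5% CO2. Luminescence was read 12 min after adding detection reagent.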

[3] = biological target: Glutaminase kidney isoform, mitochondrial (Homo sapiens) (UniProt O94925); assay: qHTS for Inhibitors of Glutaminase (GLS): LOPAC Validation (AID 624146); conditions: glutaminase enzyme activity inhibition; series mostly up to 46.1 µM; further: nearly all actives have a fitted effect of over 60% in size; further: potency means the concentration at half of the fitted maximal effect
Sequence of Glutaminase kidney isoform, mitochondrial (Homo sapiens) (O94925 whole entry, looked up, canonical isoform): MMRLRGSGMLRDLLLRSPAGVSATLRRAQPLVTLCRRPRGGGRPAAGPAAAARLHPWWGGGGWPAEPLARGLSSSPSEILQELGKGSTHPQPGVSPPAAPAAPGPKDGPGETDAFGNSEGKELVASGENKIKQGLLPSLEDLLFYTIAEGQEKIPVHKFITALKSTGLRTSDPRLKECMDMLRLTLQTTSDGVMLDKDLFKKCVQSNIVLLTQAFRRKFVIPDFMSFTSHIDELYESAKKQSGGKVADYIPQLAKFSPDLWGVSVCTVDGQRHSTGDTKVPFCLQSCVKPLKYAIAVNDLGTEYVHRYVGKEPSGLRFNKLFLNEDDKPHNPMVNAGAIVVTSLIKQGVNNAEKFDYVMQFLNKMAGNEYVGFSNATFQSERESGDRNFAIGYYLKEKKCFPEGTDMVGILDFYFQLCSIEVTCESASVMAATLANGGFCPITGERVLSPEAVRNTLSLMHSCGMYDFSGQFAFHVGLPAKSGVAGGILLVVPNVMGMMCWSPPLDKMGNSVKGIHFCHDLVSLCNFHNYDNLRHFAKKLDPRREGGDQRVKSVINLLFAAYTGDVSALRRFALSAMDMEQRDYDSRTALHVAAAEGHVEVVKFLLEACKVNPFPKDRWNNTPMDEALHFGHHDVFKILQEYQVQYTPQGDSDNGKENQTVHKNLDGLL
How it was run: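 Two-point fluorescence kinetic (t0, 30 min RT) for hKGA; glutamate detected via glutamate oxidase–HRP–Amplex Red. Substrate: 1 mM L-glutamine solution; buffer 45 mM KH2PO4, pH 8.2.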

[4] = qHTS of Nrf2 Activators: LOPAC Validation (AID 624149); conditions: Nrf2/ARE reporter cell assay; series mostly up to 46.1 µM
How it was run: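 Luminescence read-out of ARE-luciferase activation: AREc32_Fluc cells treated with compounds for 24 hr at 37 deg C, then lysed with Steady-Glo for 30 min at room temperature before reading.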

[5] = HTS Assay for Allosteric Antagonists of the Human D2 Dopamine Receptor: Hit Validation in HTRF (AID 624455); conditions: Cells stably expressing D1 dopamine receptor, inhibition mode; series mostly up to 46.1 µM; further: potency means the concentration at half of the fitted maximal effect;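 further: stable D1 dopamine receptor cell line scored for blocking the D1 response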
How it was run: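 First, antagonism was screened by calcium flux in a force-coupled, inducible Hek293 Trex D2 line challenged with EC80 dopamine. Hits then went into an HTRF assay in cells stably expressing D1, testing inhibition of the D1 response.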

Compound	Potency [1]	Potency [2]	Potency [3]	Potency [4]	Potency [5]
CN1Cc2sccc2C(c2ccc(O)c(O)c2)C1 (stereo not given)	inactive	inactive	–	–	–
CCC1(O)CC2CN(CCc3c([nH]c4ccccc34)[C@@](C(=O)OC)(c3cc4c(cc3OC)N(C)C3[C@]45CCN4CC=C[C@@](CC)([C@@H](OC(C)=O)[C@]3(O)C(=O)OC)[C@H]45)C2)C1 (stereo not given in full)	inactive	inactive	8.91 µM (active)	inactive	inactive
Nc1nc2c(cnn2CCc2ccccc2)c2nc(-c3ccco3)nn12	inactive	inactive	inactive	–	inactive
C[C@](Cc1ccc(O)c(O)c1)(NN)C(=O)O	–	inactive	1.58 µM (active)	inactive	–
C=CCNc1ncnc2ccc(Br)cc12	inactive	inactive	inactive	inactive	inactive
CC(/C=C/c1cccc(Oc2ccc(F)cc2)c1)N(O)C(N)=O (stereo not given)	inactive	inactive	1.78 µM (active)	–	inactive
CN(C)CCCc1cc(C(=O)Nc2ccc(-c3ccncc3)cc2)ccc1O	inactive	–	inactive	inactive	–
Cn1cc(C(F)(F)F)nc1-c1ccc(OCC(O)CNCCOc2ccc(O)c(C(N)=O)c2)cc1 (stereo not given)	inactive	inactive	–	inactive	inactive
N#Cc1cc([N+](=O)[O-])c2sc(C(N)=O)[n+]([O-])c2c1	inactive	inactive	–	inactive	inactive
CCCCCCCC/C=C\CCCCCCCC(=O)NCCc1ccc(O)c(O)c1	inactive	inactive	–	inactive	0.651 µM (active)
CCCCCC[C@@H]([C@@H](C)O)n1cnc2c(N)ncnc21	inactive	inactive	inactive	–	inactive
CC[n+]1c(/C=C/C=C2/N(C)c3ccccc3C2(C)C)sc2ccccc21	–	inactive	11.2 µM (active)	inactive	inactive
COc1cc(N)c(Cl)cc1C(=O)OCCN1CCCCC1	inactive	inactive	inactive	–	inactive
CC(C)NC[C@H](O)COc1cccc2ccccc12	–	inactive	inactive	inactive	inactive
CCCCCCN(CCCCCC)C(=O)Cc1c(-c2ccc(F)cc2)[nH]c2ccccc12	inactive	inactive	–	–	inactive
CN(C)CCC(c1ccc(Br)cc1)c1ccccn1 (stereo not given)	inactive	inactive	–	inactive	inactive
CC(C)(CO)Cc1cc(C(C)(C)C)c(O)c(C(C)(C)C)c1	inactive	inactive	1.78 µM (active)	–	inactive
CC[C@H](NC(=O)c1c(C)c(-c2ccccc2)nc2ccccc12)c1ccccc1	inactive	inactive	inactive	inactive	inactive
c1ccc(C(NCc2cccnc2)(c2ccccc2)c2ccccc2)cc1	inactive	inactive	–	inactive	inactive
CCCCCCCCCCC(C)(C)C(=O)Nc1c(OC)cc(OC)cc1OC	inactive	inactive	inactive	inactive	inactive
CCCOC(=O)c1c(-c2ccccc2)nc(CC)c(C(=O)SCC)c1CCC	inactive	inactive	inactive	–	inactive
C[C@@H](NCCc1ccc(O)cc1)[C@@H](O)c1ccc(O)cc1	inactive	–	–	inactive	–
O=C(O)/C=C/c1ccc(O)c(O)c1	–	inactive	2 µM (active)	inactive	inactive
O=c1oc(Cl)c(Cl)c2ccccc12	inactive	inactive	inactive	–	inactive
O=c1[nH]c(=S)[nH]c(-c2ccccc2)c1Cc1c(O)ccc2ccccc12	inactive	inactive	8.91 µM (active)	–	inactive
O=c1onc2n1-c1cc(Br)ccc1OC2	inactive	inactive	inactive	inactive	inactive
CC(C)NCC(O)COc1ccc(CC(N)=O)cc1 (stereo not given)	–	inactive	inactive	inactive	–
